Laboratory results published in the supplement of paper PMC10646978.
± gives the standard deviation.

Assays:
Conditions in all cases: modulator concentration 10 µM
[1] = test system: RAW-Dual (murine macrophage reporter line); test: NF-kB reporter (SEAP) activity fold change vs agonist alone; higher = enhanced NF-kB activity
Method in brief: (§1)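 Overnight stimulation with a PRR agonist followed pre-incubation for 1 hour at 37 °C with compound at 10 μM final. This was done in RAW-Dual murine macrophage reporter cells seeded at 50 000 per well in 384-well plates. NF-κB (SEAP, QUANTI-Blue absorbance at 620 nm) and IRF (Lucia luciferase, QUANTI-Luc luminescence) were read from the supernatant. Each reporter's fold change relative to the mean agonist-only control on the same plate was averaged over replicate plates.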

[2] = test system: RAW-Dual (murine macrophage reporter line); test: IRF reporter (Lucia luciferase) activity fold change vs agonist alone; higher = enhanced IRF activity
Method in brief: as §1

[3] = test system: RAW-Dual (murine macrophage reporter line); test: viability score (confluency relative to resting cells, overnight) (fraction); higher = more viable, active = viable (0.7 or more)
Method in brief: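 A compound met the cutoff when both of two confluency masks exceeded 70% of resting cells. Those masks were made with IncuCyte software from IncuCyte images of RAW-Dual macrophages treated overnight at 10 μM final. This is the basis of the viability score, which is confluency relative to resting cells.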

[4] = agonist: CpG ODN 1826 0.5 ug/mL

| Compound | NF-kB reporter [1, 4] | NF-kB reporter ([1]; agonist: LPS 0.1 ug/mL) | NF-kB reporter ([1]; agonist: MPLA […]) | IRF reporter ([2]; agonist: 3'3'-cGAMP 10 ug/mL) | IRF reporter ([2]; agonist: LPS 0.1 ug/mL) | IRF reporter ([2]; agonist: MPLA […]) | viability score [3] |
| --- | --- | --- | --- | --- | --- | --- | --- |
| Cc1noc(C)c1CN1CCC(C(F)(F)F)CC1.Cl | 0.908 ± 0.048 | 0.947 ± 0.081 | 1.1 ± 0.066 | 1.09 ± 0.072 | 1.32 ± 0.29 | 1.6 ± 0.52 | 0.937 (active) |
| Brc1ccc2ncnc(NCc3cccnc3)c2c1 | 1.22 ± 0.069 | 1.31 ± 0.11 | 1.02 ± 0.04 | 0.329 ± 0.014 | 0.498 ± 0.047 | 0.641 ± 0.11 | 1 (active) |
| O=C(Nc1nccs1)c1ccc2c(c1)C(=O)N(CC1CCCO1)C2=O (configuration not stated) | 1.12 ± 0.11 | 0.919 ± 0.088 | 0.975 ± 0.028 | 0.997 ± 0.037 | 1.04 ± 0.054 | 1.14 ± 0.13 | 0.997 (active) |
| COc1ccc(CCNC2CC(=O)N(C)C2=O)cc1OC (configuration not stated) | 1.08 ± 0.061 | 1.03 ± 0.11 | 0.994 ± 0.046 | 0.944 ± 0.07 | 0.998 ± 0.091 | 0.895 ± 0.15 | 0.997 (active) |
| NC(=O)c1nc(F)cnc1O | 1.06 ± 0.25 | 1.04 ± 0.051 | 2.37 ± 1.4 | 0.897 ± 0.031 | 1.27 ± 0.14 | 1.39 ± 0.14 | 1.01 (active) |
| O=Cc1cn(CCOc2ccc(Cl)cc2)c2ccccc12 | 1.45 ± 0.12 | 0.883 ± 0.07 | 1.62 ± 0.06 | 0.685 ± 0.057 | 0.773 ± 0.081 | 0.613 ± 0.12 | 0.93 (active) |
| O=C(COc1ccccc1)N1CCCC1Cn1nccn1 (configuration not stated) | 0.962 ± 0.09 | 0.951 ± 0.077 | 0.923 ± 0.1 | 0.904 ± 0.049 | 1.17 ± 0.1 | 1.06 ± 0.25 | 0.975 (active) |
| N#CC(=Cc1cn(Cc2ccccc2Cl)c2ccccc12)c1nn(CCO)c(N)c1C#N | 0.919 ± 0.077 | 0.959 ± 0.053 | 0.91 ± 0.058 | 0.909 ± 0.063 | 1.18 ± 0.17 | 0.936 ± 0.058 | 1.02 (active) |
| COc1ccc(N(CC(=O)Nc2ccccc2C(F)(F)F)S(C)(=O)=O)cc1Cl | 0.96 ± 0.075 | 1.02 ± 0.097 | 0.979 ± 0.045 | 0.961 ± 0.17 | 1.02 ± 0.045 | 1.02 ± 0.19 | 1 (active) |
| COc1ccc(C2=NN(C(=O)c3ccc(Br)cc3)C(c3nc4ccccc4[nH]3)C2)cc1 (configuration not stated) | 0.994 ± 0.087 | 1.1 ± 0.12 | 0.867 ± 0.07 | 0.92 ± 0.049 | 1.16 ± 0.092 | 1.1 ± 0.34 | 0.986 (active) |
| NN=C1CCCc2c1[nH]c1ccc(Cl)cc21 | 1.07 ± 0.11 | 1.04 ± 0.081 | 1.05 ± 0.056 | 0.505 ± 0.13 | 0.95 ± 0.076 | 0.873 ± 0.12 | 0.99 (active) |
| COc1ccc(CN(CCN(C)C)c2ccccn2)cc1.O=C(O)/C=C\C(=O)O | 0.568 ± 0.15 | 1 ± 0.053 | 1.01 ± 0.094 | 0.834 ± 0.073 | 0.773 ± 0.13 | 0.78 ± 0.087 | 0.946 (active) |
| COc1cc(Nc2ncc3c(n2)-c2ccc(Cl)cc2C(c2c(F)cccc2OC)=NC3)ccc1C(=O)O | 0.416 ± 0.036 | 0.72 ± 0.038 | 0.775 ± 0.081 | 0.974 ± 0.045 | 1.06 ± 0.062 | 1.06 ± 0.15 | 0.92 (active) |
| CCN1C(=O)C(=C2SC(N3CCOCC3)=NC2=O)c2ccccc21 | 0.991 ± 0.08 | 1.07 ± 0.079 | 0.952 ± 0.064 | 0.949 ± 0.042 | 1.22 ± 0.13 | 0.978 ± 0.23 | 1.01 (active) |
| CC(NCCC(c1ccccc1)c1ccccc1)c1ccccc1.Cl (configuration not stated) | 0.274 ± 0.11 | 0.64 ± 0.047 | 0.67 ± 0.075 | 0.735 ± 0.058 | 0.929 ± 0.13 | 1 ± 0.13 | 0.204 (inactive) |
| CCN1CCN(Cc2ccc(Nc3ncc(F)c(-c4cc(F)c5nc(C)n(C(C)C)c5c4)n3)nc2)CC1.CS(=O)(=O)O | 0.095 ± 0.023 | 0.793 ± 0.04 | 3.04 ± 0.21 | 0.29 ± 0.018 | 0.19 ± 0.035 | 0.314 ± 0.03 | 0.852 (active) |
| CC(=O)C1CCC2C3CC=C4CC(O)CCC4(C)C3CCC12C (configuration not stated) | 1.19 ± 0.29 | 1.1 ± 0.12 | 1.13 ± 0.074 | 0.887 ± 0.03 | 1.28 ± 0.16 | 1.32 ± 0.16 | 0.986 (active) |
| COc1ccc(C=CC(=O)Nc2sc(C(=O)OC(C)C)c(C)c2C(N)=O)cc1 | 0.846 ± 0.076 | 0.798 ± 0.045 | 0.958 ± 0.086 | 0.949 ± 0.043 | 1.44 ± 0.092 | 1.57 ± 0.17 | 1 (active) |
| Cl.Cl.OCCOCCN1CCN(C(c2ccccc2)c2ccc(Cl)cc2)CC1 (configuration not stated) | 1.21 ± 0.051 | 1.51 ± 0.12 | 2.68 ± 0.22 | 0.726 ± 0.034 | 1.27 ± 0.25 | 1.45 ± 0.37 | 0.965 (active) |
| C=CCNC(=O)c1cccc(Br)c1 | 0.781 ± 0.061 | 0.962 ± 0.18 | 0.982 ± 0.097 | 0.933 ± 0.044 | 1.11 ± 0.19 | 1.09 ± 0.24 | 1.03 (active) |
| CCOC(=O)N[C@@H]1CC[C@@H]2[C@@H](C1)C[C@H]1C(=O)O[C@H](C)[C@H]1[C@H]2/C=C/c1ccc(-c2cccc(F)c2)cn1 | 0.376 ± 0.022 | 0.451 ± 0.1 | 0.323 ± 0.019 | 0.653 ± 0.082 | 0.783 ± 0.15 | 0.737 ± 0.16 | 0.299 (inactive) |
| CN(C)CCOC(C)(c1ccccc1)c1ccccn1.O=C(O)CCC(=O)O (configuration not stated) | 0.876 ± 0.12 | 1.25 ± 0.39 | 0.954 ± 0.067 | 0.862 ± 0.029 | 1.41 ± 0.33 | 1.16 ± 0.15 | 1 (active) |
| O=C(CCC(=O)NN=Cc1ccc(O)cc1)NN=Cc1ccc(O)cc1 | 0.915 ± 0.073 | 0.963 ± 0.062 | 0.947 ± 0.036 | 0.973 ± 0.12 | 0.974 ± 0.04 | 0.787 ± 0.085 | 1 (active) |
| Clc1nc(N2CCOCC2)nc(N(c2ccccc2)c2ccccc2)n1 | 0.889 ± 0.077 | 0.908 ± 0.086 | 1.08 ± 0.12 | 1.02 ± 0.049 | 1.41 ± 0.22 | 1.53 ± 0.42 | 1.03 (active) |
| Nc1ccc(S(=O)(=O)NCCO)cc1 | 0.983 ± 0.07 | 1.06 ± 0.12 | 0.996 ± 0.068 | 0.973 ± 0.042 | 1.4 ± 0.12 | 1.07 ± 0.11 | 1 (active) |
| O=c1sn(-c2cccc3ccccc23)c(=O)n1Cc1ccccc1 | 0.647 ± 0.1 | 0.501 ± 0.15 | 0.653 ± 0.044 | 0.473 ± 0.016 | 0.441 ± 0.14 | 0.81 ± 0.12 | 0.181 (inactive) |
